# HT1080NT lethal – kills 2HG-producing HT-1080-NT fibrosarcoma cells; 1.6% of 360,000 active; Potency, µM (top dose mostly 46.1 µM), for the others: top-dose activity, negative = less viability, usual class: cytotoxic; HT-1080-NT fibrosarcoma viability, CellTiter-Glo ATP luminescence, 48 h;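 also: NT is the 2HG producing partner of a matched IDH1 knockdown line; potency is read from the fitted curve at half-maximal effect; 0% = DMSO-treated cells and -100% = media-only wells without cells; nearly all actives have a fitted effect of over 55% in size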
#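 Read-out is CellTiter-Glo luminescence after 10 minutes at room temperature, following 48 hours' compound treatment of HT-1080-NT cells (750 cells/well, RPMI, 5% FBS, 37 degrees C).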
# DT40 TDP1 no CPT – qHTS for Inhibitors of human tyrosyl-DNA phosphodiesterase 1 (TDP1): qHTS in cells in absence of CPT | DT40 Tdp1-/- hTDP1 cells, no CPT, ATP luminescence, 48 h | Potency, µM (series often up to 46.2 µM), inactives show at the highest dose activity change, negative = growth inhibition, most hits filed as inhibitors | 15% of 420,000 active | AID 686978, 2013; also: potency is read from the fitted curve at half-maximal effect; nearly all actives have a fitted effect of over 55% in size
#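 A cellular qHTS used chicken DT40 cells lacking endogenous Tdp1 but carrying stably transfected human TDP1. Compounds were applied without camptothecin, and cell growth kinetics were judged by ATP-dependent luminescence after ≥48 hr.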
# DT40 TDP1 CPT – DT40-hTDP1 cell growth loss with CPT. 12% of 420,000 active. Potency, µM (series often up to 46.2 µM), inactives show at the highest dose activity change, negative = growth inhibition, hits mostly inhibitors. chicken DT40 Tdp1-/-;hTDP1 cells + 20 nM CPT, ATP luminescence, 48 h; also: potency is read from the fitted curve at half-maximal effect; nearly all actives have a fitted effect of over 55% in size
#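 Chicken DT40 Tdp1-/- cells stably complemented with human TDP1 were seeded at 400 cells/well in medium containing 20 nM camptothecin, exposed to pin-transferred compounds, and grown at 37 °C for at least 48 hr. Viability was read as ATP luminescence.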
# HT1080 IDH1KD tx – kills HT-1080 cells with IDH1 knockdown. 2% of 360,000 active. HT-1080 IDH1 knockdown viability, ATP luminescence, 48 h. Potency, µM (highest dose often 46.1 µM), inactives show at the top dose activity, negative = toxicity, hits mostly cytotoxic;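 also: potency is read from the fitted curve at half-maximal effect; 0% = DMSO wells and -100% = cell-free medium wells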
#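 Assay cells: HT-1080 with IDH1 knockdown, 750 per well, RPMI/5% FBS. Exposure: 48 h at 37 °C following 2 h pre-incubation. Read: CellTiter-Glo luminescence; fitted concentration-response, curve class assigned.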
# IL-1B inflam inh – inflammasome signaling inhibition, IL-1 beta readout; THP-1 LPS/ATP IL-1B secretion, AlphaLISA, 16 h; hits give low values; activity change, % at 57.5 µM; 4.7% of 360,000 active; in the data active = activity change below about -50%; inconclusive = mostly about -30% to -49%
#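 Secreted IL-1B measured by AlphaLISA bead assay after 16 h compound exposure of THP-1 cells; compounds (final up to 57.5 uM) added 1 h before LPS (250 ng/mL) and ATP (1.25 mM) stimulation; lower signal means less secretion.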
# An asterisk follows results filed as active; ? = inconclusive; / = no result given; [ ] = remark or other dose. Compounds with a hit are over-represented: about 19% of the library has one in this group of screens. Unless noted, calls follow the shape of the dose curve; as a rule, active = well fitted curve in the direction sought with a large enough effect; inconclusive = small, poorly fitted or top-dose-only effect, or another doubt; inactive = no such curve, though single readings can be large; an effect the other way counts as inactive or inconclusive. Unless noted, % is scaled to controls: 0 for no effect and ±100 for the full control effect.
SMILES,HT1080NT lethal,DT40 TDP1 no CPT,DT40 TDP1 CPT,HT1080 IDH1KD tx,IL-1B inflam inh
CCOc1ccc(N2CC(NC(=O)c3ccc4c(c3)OCO4)CC2=O)cc1 (stereo unspecified),/,-10.4%,-14.0%,/,/
Cc1cccc(C)c1NC(=O)CN(c1c(C)cccc1C)S(C)(=O)=O,-1.7%,13.8%,21.3%,2.1%,-19.1
O=c1[nH]c(NC2CCN(S(=O)(=O)c3ccccc3C(F)(F)F)CC2)nc2c1CCCC2,-7.4%,7.31µM*,6.51µM*,-5.8%,-3.7
Cn1c(=O)n(C)c2cc(N3CCOCC3)c(NC(=O)c3cccc(Cl)c3)cc21,7.8%,25.5%,11.5%,15.6%,-3.6
O=C(O)CCC1(CCC(=O)O)CCCC(CCC(=O)O)(CCC(=O)O)C1=O,19.8%,-6.3%,-14.9%,8.8%,1.9
C/C(=N\N=C(N)N)c1cccc(Cl)c1,?,8.2µM*,16.4µM*,?,-57.1*
Cc1c(C(=O)Nc2cccc(C(F)(F)F)c2)sc2nc[nH]c(=O)c12,/,20.6µM*,16.4µM*,/,/
CN(Cc1ccccc1)S(=O)(=O)c1ccc(NS(C)(=O)=O)cc1,0.2%,-10.4%,?,3.2%,12.8
Cc1cc(C)n2nc(-c3sccc3-n3c(C)ccc3C)cc2n1,4.7%,16.4µM*,23.1µM*,-11.6%,0.0
CC1(C)Cc2nc3sc4c(SCC(=O)NCc5ccco5)ncnc4c3cc2CO1,?,2.31µM*,2.06µM*,2.59µM*,0.1
CCOC(=O)N1CCN(S(=O)(=O)c2ccc(OC)c(Cl)c2Cl)CC1,-8.8%,13µM*,?,-7.9%,-2.8
Cc1nc2cc(NC(=O)c3ccc(S(=O)(=O)N(C)c4ccccc4)cc3)ccc2o1,?,16.4µM*,?,?,-56.4*
CCOc1ccc(NS(=O)(=O)c2ccc(C(=O)NCc3ccncc3)cc2)cc1,-0.5%,13µM*,?,1.1%,8.0
CCOC(=O)C1=C(COC(=O)c2ccc(Cl)nc2)NC(=O)NC1C (stereo unspecified),14.6%,0.6%,0.1%,12.1%,6.6
Cc1ccc2c(c1)C(c1ccc(N3CCOCC3)cc1)=NNC(c1cccs1)=N2,-6.8%,?,?,-13.4%,?
Cc1cc(/C=N/NC(=O)C(=O)NCc2ccccn2)c(C)n1-c1cccc(Br)c1,-13.5%,?,?,-12.8%,-3.0
CC(NC(=O)COC(=O)C1CCCCC1)c1ccccc1 (stereo unspecified),-1.2%,2.0%,-19.8%,1.9%,-3.7
COCCCCCCCCCCCC(=O)O,/,-9.9%[4.12 µM],-16.2%[4.12 µM],/,/
CCOc1ccccc1-n1c(SC(C)C(=O)NCC2CCCO2)nc2ccccc2c1=O (stereo unspecified),-2.3%,-7.8%,?,-0.5%,-13.6
Cc1nc(-c2ccccc2)sc1-c1ccc(SCC(=O)Nc2ccccc2)nn1,/,23.1µM*,?,/,/
COc1cccc2cc(/C(C)=N/Nc3nc(-c4cc(C)ccc4C)cs3)c(=O)oc12,0.0%,-10.5%,-3.1%,0.5%,0.0
Cc1nn(C)c(Oc2ccccc2)c1CCNS(=O)(=O)c1ccc(Cl)cc1,-24.7%,16.4µM*,16.4µM*,?,?
Cc1nnc(SCC2=C(C(=O)O)N3C(=O)C(NC(=O)Cn4cnnn4)[C@@H]3SC2)s1 (stereo partly specified),/,1.3%,7.8%,/,/
CC(C)Oc1ccc(C2c3c(oc4ccccc4c3=O)C(=O)N2CCCN2CCOCC2)cc1 (stereo unspecified),6.5%,?,25.9µM*,-2.5%,-0.2
O=C1C(Cc2ccc(F)cc2)SC(=Nc2ccccc2)N1c1ccccc1 (stereo unspecified),-5.7%,23.1µM*,?,-5.2%,0.0
SMILES,HT1080NT lethal,DT40 TDP1 no CPT,DT40 TDP1 CPT,HT1080 IDH1KD tx,IL-1B inflam inh
COc1cc(OC)c(NC(c2nnc(-c3ccccc3)o2)c2ccc(F)cc2Cl)cc1Cl (stereo unspecified),/,18.4µM*,?,/,/
CCCNCC(O)Cn1c2ccccc2n2c(=O)cc(C)c(C#N)c12 (stereo unspecified),2.3%,?,?,1.4%,-23.5
Clc1cccc(Cl)c1CNc1ccc(N2CCCC2)cc1,?,16.4µM*,6.51µM*,-27.0%,?
Cc1cccc(CC(=O)N2CCCC2)c1,3.3%,5.3%,1.7%,1.3%,6.2
Cc1ccc(Sc2ccc(NC(=O)CCN3C(=O)NC4(CCCC4)C3=O)cc2)c(C)c1,?,?,?,?,-3.7
Cc1ccc(NC(=O)CSc2ccc3nnc(CCNS(=O)(=O)c4ccccc4)n3n2)cc1Cl,/,?,16.4µM*,/,/
Cc1nn(C)c2ncc(C(=O)c3ccccc3O)cc12,-9.5%,?,?,-4.7%,42.2
COc1ccc(NC(=O)c2ccc(Cl)nc2)cc1S(=O)(=O)N1CCOCC1,-3.5%,23.1µM*,16.4µM*,-21.8%,35.7
Cc1ccc2nc(SCC(=O)N3CCOc4ccc(CN5C[C@@H](C)O[C@@H](C)C5)cc4C3)[nH]c2c1,/,?,-5.8%[9.04 µM],/,/
CC(C)NC(=S)N/N=C/c1c[nH]c2ccccc12,1.6%,3.66µM*,4.61µM*,6.8%,15.7
O=C1CC(c2cccc(Cl)c2)C(n2cncn2)C(=O)C1C1NCCc2ccccc21 (stereo unspecified),5.3%,-8.1%,-3.9%,11.5%,0.0
Cc1cc(C)c(NC(=O)CCN2C(=O)c3ccccc3S2(=O)=O)c(C)c1,18.7%,1.8%,-4.9%,15.9%,-20.1
COc1ccc(S(=O)(=O)Nc2ccc3c(c2)C(=O)N([C@H](C)CO)C[C@H](C)[C@@H](CN(C)C(=O)Nc2ccc(C(F)(F)F)cc2)O3)cc1,-20.9%,-8.3%,-23.7%,-5.2%,-5.9
N#Cc1c([N+](=O)[O-])cc([N+](=O)[O-])cc1S(=O)(=O)Cc1ccccc1,20.6µM*,0.184µM*,0.206µM*,2.91µM*,-112.2*
Cc1cc2c(N=O)c(NO)ccc2[nH]1,-19.2%,6.51µM*,7.31µM*,?,-2.4
CCC(C)(C)n1nnnc1C(c1cc2ccc(OC)cc2[nH]c1=O)N1CCc2ccccc21 (stereo unspecified),?,-24.9%,?,11.2µM*,-14.0
O=C1/C(=C/c2cccc([N+](=O)[O-])c2)CCc2ccccc21,?,14.6µM*,?,?,-121.3*
COc1cccc(CNC(=O)Cn2c(=O)cc(C(F)(F)F)c3c(C)nn(C)c32)c1OC,/,-19.5%,?,/,/
Cc1nn(-c2ccccc2)c(N2CCCC2)c1/C=N/NC(=O)c1cc(-c2ccccn2)nc2ccccc12,-9.4%,11.6µM*,20.6µM*,-4.0%,-6.6
CCCn1c(SCC(=O)c2c(C)[nH]c(C)c2C(=O)OCC)nc2ccccc21,8.3%,?,16.4µM*,3.7%,0.0
